PNC inhibitor: blocks assembly of the perinucleolar compartment | PC3M PTB-GFP, PNC prevalence imaging, 16 h; hits give low values | activity change (PNC), negative = inhibition, % at 10 µM | 3.1% of 140,000 active | AID 2417;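 active = readout at or below -70, meaning at least 70% loss of cells showing the perinucleolar compartment, a nuclear body marking cancer cells; inconclusive = readout between -30 and a set limit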;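 also: plate controls were DMSO wells for no effect and camptothecin positive control wells for full effect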
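Read-out is percentage of cells bearing a perinucleolar compartment, from automated 20x imaging of fixed, Hoechst-stained PC3M PTB-GFP cells. Cells were seeded 4 h, then exposed 16 h to compound (23 nl of library stock) in duplicate plates.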
HPGD block: inhibitors of human 15-hydroxyprostaglandin dehydrogenase (HPGD); purified HPGD, NADH fluorescence kinetic, PGE2 substrate; P15428; 4.3% of 150,000 active; Potency, µM, for the others: at the top dose activity change, negative = inhibition, usual class: inhibitors; AID 894; also: potency is read from the fitted curve at half-maximal effect
Target sequence (P15428 whole entry, looked up): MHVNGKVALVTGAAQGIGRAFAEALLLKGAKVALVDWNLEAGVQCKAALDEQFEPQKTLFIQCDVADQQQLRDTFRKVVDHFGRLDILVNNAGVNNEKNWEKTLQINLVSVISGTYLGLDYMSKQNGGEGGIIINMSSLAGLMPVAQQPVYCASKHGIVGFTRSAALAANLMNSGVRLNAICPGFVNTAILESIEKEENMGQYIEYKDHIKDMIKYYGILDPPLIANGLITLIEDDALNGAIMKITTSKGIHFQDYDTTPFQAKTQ
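NADH formation kinetics: reaction with 30 uM PGE2 and 1 mM NAD+ (final), 20 nM enzyme, Tris-HCl pH 8 with Tween 20, after 15 min compound preincubation at room temperature. Fluorescence change, last versus first of five reads.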
LMNA splice mod: LMNA splicing modulation; 0.01% of 200,000 active; Potency, µM (titrated, usually from 46.1 µM), inactives show at the top dose ratio change, negative = inhibition, usual class: inhibitors; AID 1487; HeLa LMNA splicing GFP/RFP minigene ratio, 48 h; active = well fitted inhibition curve with a large enough effect in the signal ratio, with a control signal flat, not every such curve was filed as active; inconclusive = small, poorly fitted or top-dose-only effect, or effect the other way, or a change in a side signal; the % refers to the signal ratio; also: potency is read from the fitted curve at half-maximal effect
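S3 HeLa stable clones carrying a lamin A-EGFP splicing minigene plus DsRed2 were seeded at 600 cells/well in Opti-MEM with 2% FBS, pin-dosed and incubated 48 h at 37°C. Acumen cytometry (488 nm) gave the GFP/RFP total-intensity ratio.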
ALDH1A1 block: ALDH1A1 (human) enzyme inhibition; Purified ALDH1A1, NADH fluorescence, propionaldehyde substrate; Potency, µM (top dose mostly 75.3 µM), for inactives: top-dose activity, negative = inhibition, actives largely listed as inhibitors; 7.3% of 220,000 active; P00352;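 also: potency is read from the fitted curve at half-maximal effect; plate controls were no enzyme wells and a reference inhibitor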
Luc counter: blocks Kinase-Glo luciferase, a counter-screen artifact | Q27757 | Kinase-Glo luciferase, ATP luminescence, 8 min | Potency, µM (titrated, usually from 38.3 µM), inactives show at the highest dose activity change, negative = inhibition, actives largely listed as inhibitors | 0.28% of 200,000 active | AID 1379; active = well fitted inhibition curve with a large enough effect; inconclusive = small, poorly fitted or top-dose-only effect; also: potency is read from the fitted curve at half-maximal effect; nearly all actives have a fitted effect of over 60% in size
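Luminescence was the read-out, taken after 8-minute incubation at ambient temperature. Luciferase turned over luciferin with 10 uM ATP in imidazole pH 7.2 buffer containing KCl, MgCl2, Tween 20 and BSA.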
Numbers without * were called inactive; [ ] = remark or other dose. Only some compounds are listed: those with a hit (about 10% of all), similar ones and a draw of the others. Unless noted, calls follow the shape of the dose curve; as a rule, active = well fitted inhibition curve with a large enough effect (not every such curve was filed as active); inconclusive = small, poorly fitted or top-dose-only effect, or another doubt; inactive = no such curve, though single readings can be large or run the other way. Unless noted, % is scaled to controls: 0 for no effect and ±100 for the full control effect.

What do the screens show for `Cc1cccc(CN2CCN(CC(=O)NCCCN3CCCC3=O)C2=O)c1`?
PNC inhibitor: -111*; HPGD block: 0%; LMNA splice mod: -11%; ALDH1A1 block: 6%; Luc counter: 3%

Results for COc1ccc(CNC(=O)CCCOc2cc(=O)n(C)c3ccccc23)cc1 ?
PNC inhibitor: inconclusive; HPGD block: -13%; LMNA splice mod: -5%; ALDH1A1 block: 8%; Luc counter: 2%

What do the screens show for `COc1ccc(NC(=O)N2CCCC3(CCN(C(=O)c4c(C)noc4C)CC3)C2)cc1`?
HPGD block: -7%; ALDH1A1 block: -5%; Luc counter: 3%

What do the screens show for `CCOc1ccc(N=C2NC(=O)S/C2=C\c2ccc(OC)cc2)cc1`?
PNC inhibitor: 32; HPGD block: -20%; LMNA splice mod: -6%; ALDH1A1 block: 2%; Luc counter: 19%

What do the screens show for `COc1ccc(C2C(=O)N(C3CCCCCC3)CC(=O)N2Cc2ccccc2)cc1` (stereo not given)?
LMNA splice mod: 5%[46 µM]

How did CCCOC(=O)c1ccc(Oc2c(-c3ccc(OCC)cc3O)n[nH]c2C)cc1 do in these assays?
PNC inhibitor: inconclusive; HPGD block: inconclusive; LMNA splice mod: -30%; ALDH1A1 block: inconclusive; Luc counter: -3%

How did CC(=O)N1CC=CC1(CC(C)C)C(=O)NCc1ccc(C)o1 (stereo not given) do in these assays?
HPGD block: -9%; ALDH1A1 block: -7%; Luc counter: 0%

How did Cc1nc2c(=O)[nH]c(=S)n(C)c2nc1C do in these assays?
PNC inhibitor: -114*; HPGD block: 10µM*; LMNA splice mod: -5%; ALDH1A1 block: 7.1µM*; Luc counter: -1%

Results for Cc1ccc(S(=O)(=O)N/N=C/c2cn(C)nc2C)cc1 ?
PNC inhibitor: 30; HPGD block: -1%; LMNA splice mod: 1%; ALDH1A1 block: inconclusive; Luc counter: 5%

What do the screens show for `COc1ccc(N(CC(=O)Nc2ccccc2F)S(=O)(=O)c2ccc(C)c([N+](=O)[O-])c2)cc1`?
ALDH1A1 block: 11µM*; Luc counter: 0%

How did COc1cc(/C=C/c2sc3ccccc3[n+]2CCCS(=O)(=O)[O-])ccc1O do in these assays?
ALDH1A1 block: inconclusive; Luc counter: 8.9µM*

What do the screens show for `CC(=O)N(c1ccccc1)C1SC(=O)N(c2ccccc2)C1=O` (stereo not given)?
PNC inhibitor: -1; HPGD block: -15%; LMNA splice mod: 14%; ALDH1A1 block: 0.63µM*; Luc counter: 14%

How did CC(C)CC(=O)Nc1nc2ccc(S(C)(=O)=O)cc2s1 do in these assays?
LMNA splice mod: 5%[46 µM]; ALDH1A1 block: inconclusive; Luc counter: 3%

What do the screens show for `CC(C)CC(=O)NC(NC(=S)Nc1ccccc1)C(Cl)(Cl)Cl` (stereo not given)?
LMNA splice mod: -12%[46 µM]; ALDH1A1 block: -5%; Luc counter: 1%

Results for COc1ccc(N=C2NC(=O)/C(=C\c3ccco3)S2)cc1 ?
LMNA splice mod: 0%[46 µM]; ALDH1A1 block: inconclusive; Luc counter: -1%

How did CC1CCCN(C(=O)CSc2nnc3n(C4CCCC4)c(=O)c4ccccc4n23)C1 (stereo not given) do in these assays?
PNC inhibitor: 54; HPGD block: 20µM*; LMNA splice mod: 4%; ALDH1A1 block: 7.9µM*; Luc counter: -3%

What do the screens show for `O=C(c1ccccc1)c1cc(F)c(N2CCOCC2)cc1Cl`?
PNC inhibitor: -26; HPGD block: 20µM*; LMNA splice mod: 16%; ALDH1A1 block: 1%; Luc counter: -1%

How did COc1cc(C(=S)N2CCC(C(N)=O)CC2)ccc1O do in these assays?
PNC inhibitor: -4; HPGD block: 18µM*; LMNA splice mod: 16%; ALDH1A1 block: 10µM*; Luc counter: -1%

What do the screens show for `N#CC1=C(N)OC2=C(CCc3ccccc32)C1c1ccccc1` (stereo not given)?
PNC inhibitor: -83*; HPGD block: -9%; LMNA splice mod: inconclusive; ALDH1A1 block: inconclusive; Luc counter: 1%

Results for CCCOc1cccc(C(=O)NC(=S)Nc2ccccc2)c1 ?
PNC inhibitor: -20; HPGD block: -20%; LMNA splice mod: inconclusive; ALDH1A1 block: 18µM*; Luc counter: 1%

How did COc1cccc(C2(c3cccc(OC)c3)CC2C(=O)Nc2ccccc2Cl)c1 (stereo not given) do in these assays?
PNC inhibitor: -82*; HPGD block: -10%; LMNA splice mod: -14%; ALDH1A1 block: -7%; Luc counter: -1%

Results for Cc1ccc(NC(=S)/C(=C(\[O-])c2ccc(C)c([N+](=O)[O-])c2)[n+]2ccccc2)cc1C ?
PNC inhibitor: 13; HPGD block: -14%; LMNA splice mod: 16%; ALDH1A1 block: inconclusive; Luc counter: 1%

What do the screens show for `O=C(CSc1nnc2sc3ccccc3n12)c1ccco1`?
PNC inhibitor: -13; HPGD block: 22µM*; LMNA splice mod: 1%; ALDH1A1 block: 16µM*; Luc counter: -3%

Results for CC(/C=C/c1ccc(O)cc1)=N/O ?
PNC inhibitor: inconclusive; HPGD block: -19%; LMNA splice mod: inconclusive; ALDH1A1 block: -9%; Luc counter: -10%

What do the screens show for `CC(=O)OCC(=O)N1CCN(c2ccc([N+](=O)[O-])cc2)CC1`?
PNC inhibitor: 0; HPGD block: -8%; LMNA splice mod: -2%; ALDH1A1 block: inconclusive; Luc counter: 3%

Results for CCOc1ccc(-c2n[nH]c(=S)o2)cc1 ?
ALDH1A1 block: inconclusive; Luc counter: 8%

What do the screens show for `CCOc1ccc(NC(=O)Cn2cnc3c(oc4ccccc43)c2=O)cc1`?
LMNA splice mod: 1%[46 µM]

What do the screens show for `Cc1cc(OCC(=O)NCC2(N3CCOCC3)CCCCC2)ccc1Cl`?
LMNA splice mod: 5%[46 µM]

What do the screens show for `O=S(=O)(Nc1nccs1)c1ccc(NS(=O)(=O)c2cccs2)cc1`?
PNC inhibitor: inconclusive; HPGD block: -9%; LMNA splice mod: -2%; ALDH1A1 block: 18µM*; Luc counter: 6%

How did COC(=O)C1=C(C(=O)OC)[C@@H]2N(C)c3ccccc3[C@@]23C[C@@H](C(=O)OC)N(S(=O)(=O)c2ccc4c(c2)OCCN4C)C3=N1 do in these assays?
HPGD block: -20%; LMNA splice mod: -3%[9.22 µM]; ALDH1A1 block: inconclusive; Luc counter: -6%[7.66 µM]

How did COc1ccccc1CCn1c(=O)cnc2cncnc21 do in these assays?
LMNA splice mod: inconclusive; ALDH1A1 block: 1.4µM*

How did CC(=O)c1cccc(NC(=S)NCCCCc2ccccc2)c1 do in these assays?
PNC inhibitor: 64; LMNA splice mod: inconclusive; ALDH1A1 block: inconclusive
